Assay outcomes: PubChem, several laboratories
In the library only some 1.3% were active in any assay of this set; here they are far more common.
Vc quorum ag – induces V. cholerae light production without autoinducers; V. cholerae BH1578 lux reporter, luminescence, 6 h; activation, % at 18.7 µM; 350,000 tested, 0.16% active; in the data active = activation mostly above about 9.7%, no sharp cut-off
CCHFV vOTU inh – CCHFV vOTU protease inhibition. Pep-AMC fluorescence. inhibition, % at 11.5 µM. 370,000 tested, 0.55% active. AID 651958; in the data active = inhibition above about 30%; also: 0% = vehicle wells with enzyme and 100% = no enzyme wells
SARS 3CLpro inh – SARS-CoV 3CLpro protease inhibition. recombinant SARS-CoV 3CLpro, quenched FRET peptide cleavage. AID 1706. inhibition, % at 6 µM. P0C6X7. 290,000 tested, 0.14% active; in the data active = inhibition above about 12%
PriA SSB inh – inhibitors of Klebsiella pneumoniae PriA binding to SSB C-terminal tail; AlphaScreen SSBct-PriA binding, biotinylated peptide; 430,000 tested, 0.6% active; inhibition, % at 33 µM; AID 1272365; in the data active = inhibition mostly above about 37%, no sharp cut-off; inactive = mostly below about 20%;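 also: plate controls were negative control peptide for no effect and reference peptide for full effect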
VHR inh abs – DUSP3 (human) phosphatase inhibition. P51452. 290,000 tested, 0.52% active. inhibition, % at 13.3 µM. recombinant VHR phosphatase, pNPP absorbance; in the data active = inhibition above about 50%
Target sequence (P51452 whole entry, looked up): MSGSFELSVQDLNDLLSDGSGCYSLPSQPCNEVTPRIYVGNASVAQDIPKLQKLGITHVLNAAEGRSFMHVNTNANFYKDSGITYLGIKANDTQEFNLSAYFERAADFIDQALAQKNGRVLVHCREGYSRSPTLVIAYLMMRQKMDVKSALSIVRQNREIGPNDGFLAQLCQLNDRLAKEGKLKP
TcdB GH inh – blocks C. difficile toxin B glycohydrolase activity. P18177. 350,000 tested, 0.24% active. inhibition, % at 9.99 µM. TcdB glycohydrolase enzymatic assay, plate reader; in the data active = inhibition above about 10%
Active calls of the source: *; i = inactive; . = no result given.

SMILES	Vc quorum ag	CCHFV vOTU inh	SARS 3CLpro inh	PriA SSB inh	VHR inh abs	TcdB GH inh
CC(C)(O)C(O)COc1c2ccoc2cc2oc(=O)ccc12 (stereo not drawn)	-0.6	5.8	-1.2	39.6*	30.1	-3.5
COCCNC(=O)/C(C#N)=C1\N=C(NC(=O)c2ccccc2Cl)c2ccccc21	.	.	.	-6.0	.	.
COc1ccccc1NC(=O)c1ccc(NC(=O)CN2CCCC2)cc1	-0.4	-19.1	-1.7	46.7*	21.7	1.3
O=c1c(NCc2ccccc2Cl)nccn1-c1ccc2c(c1)OCO2	.	.	.	37.0*	.	.
Cc1ccc(CNC(=O)Cn2ccc3ccn(Cc4ccccc4F)c3c2=O)cc1	.	.	.	2.0	.	.
COc1ccc(NC(=O)N2c3ccccc3C(C)=CC2(C)C)cc1	0.2	2.1	1.2	11.3	-3.4	0.9
O=C1CSC(=NN=Cc2ccn[nH]2)N1	.	.	.	-10.3	.	.
C=CC[n+]1c(C)csc1Nc1ccc(C)cc1	-0.1	2.4	0.6	33.3	25.6	-3.1
COc1ccc(-c2ccc(N3CCN(S(=O)(=O)c4cccnc4)CC3)nn2)cc1OC	.	.	.	-3.0	.	.
Cc1ccnc(NC(=O)CCS(=O)(=O)c2ccccc2)c1	-0.3	5.3	-0.9	-3.2	16.3	0.6
CC(=O)N(C[C@H]1CCCO1)c1nc2ccc(C)cc2s1	.	.	.	-23.0	.	.
CC(=O)Nc1cccc(NC(=O)c2ccc(Br)cc2)c1	i	5.1	2.6	-4.8	19.7	10.3*
O=C(NC(=S)Nc1ccc(N2CCCC2)cc1)c1ccccc1[N+](=O)[O-]	2.8	3.7	-2.4	42.5	-14.0	-0.7
O=Cc1ccc2ccc3cccnc3c2n1	0.7	-10.5	4.1	81.0*	56.9*	1.0
O=C1OC(c2ccc3c(c2)OCO3)N(C(=O)c2ccc(Cl)c(Cl)c2)c2ccccc21 (stereo not drawn)	0.6	6.6	8.2	1.3	2.6	.
CNC(=O)c1ccsc1NC(=O)CCSc1ccc(Cl)cc1	.	.	.	-52.0	.	.
CCCNC(=O)c1cc2ccccc2c(=O)o1	i	7.0	-1.6	3.3	-8.0	-0.7
Cc1cccc(C)c1NC(=O)CSc1cccc2cccnc12	.	.	.	48.6	.	.
CCn1cc(Cl)c(C(=O)Nc2ccccc2C(N)=O)n1	i	-5.5	1.2	44.9*	12.3	0.4
COc1ccc(Cl)cc1C(=O)N(Cc1ccoc1)Cc1cccs1	.	.	.	-11.0	.	.
CCOC(=O)CSc1cccc2cccnc12	-0.4	-26.5	3.5	98.5*	8.8	.
N#Cc1nccnc1OC1CCN(C(=O)COc2ccc(Cl)cc2Cl)C1 (stereo not drawn)	.	.	.	-1.0	.	.
CC(C)(C)c1ccc(NC(=O)c2ccc(Cl)cc2)c([N+](=O)[O-])c1	.	.	.	63.5*	.	.
CC(=O)N(c1ccccc1C)S(=O)(=O)c1ccc(Cl)cc1	-0.3	17.0	1.6	-2.8	21.8	11.0*
CC(C)(C)c1ccc(NC(=O)c2ccccc2)c([N+](=O)[O-])c1	-0.3	12.2	2.8	58.5*	-37.5	0.1
SMILES	Vc quorum ag	CCHFV vOTU inh	SARS 3CLpro inh	PriA SSB inh	VHR inh abs	TcdB GH inh
Cc1cc(=O)oc2cc(OCC(=O)NCCc3ccccc3)ccc12	-0.3	-9.2	-7.0	-3.6	57.6*	-1.6
COc1cnc(-c2ccccn2)nc1NC(C)C	-0.4	-1.2	5.2	95.0*	19.0	0.6
Cc1ccc(-c2nc(-c3ccncc3)no2)cc1C	-0.7	-6.7	-4.6	-3.7	59.1*	0.3
c1ccc(Cn2ncc3ccccc32)cc1	-1.1	-5.2	2.0	-18.2	33.4	1.3
O=C(NC(Cc1ccccc1)c1ccc2c(c1)OCCCO2)c1ccccc1F (stereo not drawn)	i	-4.8	4.7	-9.8	51.6*	.
OC(CN1CCN(Cc2ccccn2)CC1)c1cccs1 (stereo not drawn)	.	.	.	-4.0	.	.
O=C(CN1C(=O)COc2ccccc21)N1CCOCC1	-0.6	7.4	-1.5	-10.4	-9.0	5.5
C[C@H](Oc1ccccc1)C(=O)NCCn1ccnc1-c1ncccn1	.	.	.	93.0*	.	.
O=C(O)c1cc(S(=O)(=O)Nc2ccc3cn[nH]c3c2)ccc1Cl	i	6.6	.	-9.1	.	10.3*
O=C(NCCOc1ccc2c(c1)OCO2)c1ccc(S(=O)(=O)N2CCOCC2)cc1	.	.	.	2.0	.	.
O=C(NCC(c1ccsc1)N1CCc2ccccc2C1)c1cccs1 (stereo not drawn)	.	.	.	0.0	.	.
Cc1ccc(-c2ccc(S(=O)(=O)N3CCCCC3)cc2)cc1	.	.	.	-12.0	.	.
COc1ccccc1N=C(C)N(C)CCNS(=O)(=O)c1ccc(Cl)cc1	.	.	.	-11.0	.	.
Cn1c(=O)c(C(=O)NCCc2ccc(Cl)cc2)c(O)c2ccccc21	-0.1	-4.0	1.4	-40.8	59.1*	-0.2
CCOc1ccc2c(C)nc(NC3=NC(C)(C)C=C(C)N3)nc2c1	0.2	-13.7	-1.8	-8.7	-4.4	10.6*
Cc1ccc(N(CCCCN2C(=O)c3ccccc3C2=O)C(=O)c2cccs2)cc1	-0.2	20.4	-2.8	65.7*	27.7	.
Cc1nn(Cc2ccccc2)c(C)c1NC(=O)c1cc(-c2ccco2)on1	-0.8	7.2	-2.4	-5.4	52.9*	.
COc1ccc(N=C2S/C(=C\c3ccc(N4CCOCC4)o3)C(=O)N2CCc2c[nH]c3ccccc23)cc1	-0.7	.	9.2	.	12.8	.
O=C(Nc1nc(-c2ccccn2)cs1)c1ccc(F)c(S(=O)(=O)N2CCOCC2)c1	-0.4	9.3	.	45.4*	.	0.5
COC(=O)C[C@@H]1CC[C@@H]2[C@H](COC[C@H](O)CN2C(=O)Nc2ccccc2OC)O1	.	.	.	.	.	13.2*
CCC1=NNc2cccc3c(OC)ccc1c23	.	.	-1.8	.	54.0*	.
COCC1CCN(S(=O)(=O)C2CC2)CC1	.	.	.	-7.0	.	.
CN(C)CCCNC(=O)C(=O)Nc1ccc(F)cc1	.	.	.	-22.0	.	.
Cc1cc(Br)cc(C)c1NC(=O)CSc1cccc2cccnc12	.	.	.	58.6*	.	.
